According to PubChem BioAssay (EPA / NIEHS):
Inconclusive results are not listed. Activity calls are given as the source filed them. The calls were made as follows, unless noted: active = hit-call score of the fitted dose curve at least 0.9, where 1 is the maximum; inconclusive = response in the unintended direction; inactive = score below 0.9.

Target: Estrogen receptor (Homo sapiens) (UniProt P03372)
Sequence (P03372 whole entry, looked up): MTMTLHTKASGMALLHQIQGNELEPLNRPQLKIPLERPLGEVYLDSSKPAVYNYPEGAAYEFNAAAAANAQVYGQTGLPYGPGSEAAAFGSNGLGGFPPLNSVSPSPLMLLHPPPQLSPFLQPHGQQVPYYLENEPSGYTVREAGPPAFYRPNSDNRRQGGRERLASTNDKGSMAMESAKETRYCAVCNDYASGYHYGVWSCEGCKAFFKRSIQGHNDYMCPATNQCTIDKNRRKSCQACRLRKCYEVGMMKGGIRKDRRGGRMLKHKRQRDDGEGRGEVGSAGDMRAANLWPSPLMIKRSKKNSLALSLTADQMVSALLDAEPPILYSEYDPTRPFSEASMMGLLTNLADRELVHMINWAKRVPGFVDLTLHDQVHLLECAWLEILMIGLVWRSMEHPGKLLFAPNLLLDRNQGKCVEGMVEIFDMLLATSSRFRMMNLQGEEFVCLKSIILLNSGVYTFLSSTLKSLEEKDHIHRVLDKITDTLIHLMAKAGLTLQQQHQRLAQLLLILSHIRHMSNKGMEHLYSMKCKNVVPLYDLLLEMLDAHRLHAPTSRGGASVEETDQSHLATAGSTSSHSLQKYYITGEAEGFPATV
Assay: CCTE_Deisenroth_AIME_384WELL_LUC_Inactive: CCTE's 384-well Estrogen Receptor Transactivation Assay without AIME metabolic competence (ERTA luciferase; metabolism negative), Deisenroth Lab (AID 2284038);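 also: VM7Luc4E2 breast cells given medium preincubated 2 h with S9-free microspheres; hits raise estrogen receptor luciferase signal so potencies reflect agonists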
Outline: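 VM7Luc4E2 ER transactivation, luciferase bioluminescence after 24 h, using medium pre-incubated 2 h with S9-free alginate microspheres. Concentrations 0.002–200 uM; gain of signal fitted relative to 17beta-estradiol.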
For `O=C(O)c1cccc(Oc2ccccc2)c1`, the outcome was “inactive”.
With `Cn1c(=O)cc(Oc2ccc(F)cc2F)c2cnc(NCC(C)(C)O)nc21` the outcome was “inactive”.
For `CC(C)CCO`, the outcome was “inactive”.
In the case of `Nc1ccc(Nc2ccccc2)cc1`, the outcome is reported as “inactive”.
In the case of `O=c1n(CC2CO2)c(=O)n(CC2CO2)c(=O)n1CC1CO1` (configuration not stated), the outcome is reported as “inactive”.
In the case of `CCCC(=O)OCC`, the outcome is reported as “inactive”.
In the case of `Cc1ccc(N)cc1O`, the outcome is reported as “inactive”.
With `COc1cccc(-c2ccc(/C=C\CN3CCCCCC3)cc2Cl)c1` the outcome was “inactive”.
With `CCCCCCCCO` the outcome was “inactive”.
In the case of `C=CC(=C)CCC=C(C)C`, the outcome is reported as “inactive”.
In the case of `O=c1[nH]c2ccc(S(=O)CCN3CCC(Cc4ccc(F)cc4)CC3)cc2o1` (configuration not stated), the outcome is reported as “inactive”.

System: not listed separately
Assay: CCTE_Deisenroth_AIME_384WELL_CTox_Inactive: Cytotoxicity Assessment (CTOX) in CCTE's 384-well Estrogen Receptor Transactivation Assay without AIME metabolic competence (metabolism negative), Deisenroth Lab (AID 2284039);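 also: cell viability via live-cell protease substrate cleaved to fluorescent probe; cells exposed 24 h to medium preincubated 2 h with alginate-water beads without S9; loss of fluorescence signal means loss of viability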
Outline: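 Metabolism-negative arm: chemicals (10-point, 0.002 - 200 uM) preincubated 2 h with alginate-water lids, medium moved onto VM7Luc4E2 cells for 24 h. Fluorescent live-cell protease readout; bidirectional curve fit.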
In the case of `Oc1ccc2c(c1)-c1ccccc1C2`, the AC50 is reported as 156 µM (active).
For `COCCOc1cc2cc(C(=O)NC3CCN(C(C)C)CC3)n(CC(=O)Nc3ccc(Cl)cn3)c2cn1`, the outcome was “inactive”.
In the case of `CC1=CC(=O)CC(C)(C)C1`, the outcome is reported as “inactive”.
In the case of `O=C(O)c1cccc(Oc2ccccc2)c1`, the AC50 is reported as 0.000708 µM (active).
In the case of `O=C(O)c1cc(N=Nc2ccc(S(=O)(=O)Nc3ccccn3)cc2)ccc1O`, the AC50 is reported as 49.7 µM (active).
With `CC(C)=CCC/C(C)=C\CO` the outcome was “inactive”.
For `CCCCCCc1ccc(O)cc1O`, the AC50 was 162 µM (active).
With `CCOC(=O)c1ccc(C2CCC(NC[C@H](O)COc3ccc(O)c(NS(C)(=O)=O)c3)CC2)cc1` (some centres not stated) the AC50 was 128 µM (active).
With `Cn1c(=O)cc(Oc2ccc(F)cc2F)c2cnc(NCC(C)(C)O)nc21` the outcome was “inactive”.
For `Nc1cccc(N)c1`, the outcome was “inactive”.
In the case of `CC(C)CCO`, the outcome is reported as “inactive”.
For `Nc1ccc(Nc2ccccc2)cc1`, the AC50 was 74.6 µM (active).
In the case of `CCOCCOCCOCCO`, the outcome is reported as “inactive”.
For `O=c1n(CC2CO2)c(=O)n(CC2CO2)c(=O)n1CC1CO1` (configuration not stated), the AC50 was 100 µM (active).
For `Cn1c(=O)c2c(ncn2C)n(C)c1=O`, the outcome was “inactive”.
For `CNCc1ccc(NC(=O)c2c[nH]c3c2C(=O)CCC3)cc1`, the outcome was “inactive”.
With `CC(=O)OCCC(C)C` the outcome was “inactive”.
With `CC(C)c1cccc(C(C)C)c1N1C(=O)c2ccc(O)cc2C1=O` the outcome was “inactive”.
With `On1ccccc1=S` the outcome was “inactive”.
In the case of `Cc1ccc(N)cc1O`, the outcome is reported as “inactive”.
With `COc1cccc(-c2ccc(/C=C\CN3CCCCCC3)cc2Cl)c1` the outcome was “inactive”.
With `CCCCCCCCO` the outcome was “inactive”.
In the case of `CCN(C(=O)c1cc(C)cc(OC[C@H](C)Nc2ccncc2)c1)C(C)C`, the outcome is reported as “inactive”.
In the case of `COCCOCCOCCOC`, the outcome is reported as “inactive”.
For `COc1ccc2sc(C(=O)Nc3nnn[nH]3)c(OC(C)C)c2c1`, the outcome was “inactive”.

Target: Estrogen receptor (Homo sapiens) (UniProt P03372)
Assay: CCTE_Deisenroth_AIME_384WELL_LUC_Shift: CCTE's 384-well Estrogen Receptor Transactivation Assay with AIME metabolic competence data shift (ERTA luciferase; difference in metabolism positive and negative), Deisenroth Lab (AID 2284041; active = hit-call score of the fitted dose curve at least 0.9, where 1 is the maximum; inactive = score below 0.9;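 also: shift is response with S9 minus without S9 so positive means metabolism raised ER signal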)
Outline: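 Here, parent compounds undergo 2 h phase I metabolism by PB/BNF-induced rat S9 before 24 h transactivation in VM7Luc4E2 cells; the curve models S9-positive minus S9-negative response over a 10-point series.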
In the case of `O=C(O)c1cccc(Oc2ccccc2)c1`, the outcome is reported as “inactive”.
In the case of `Cn1c(=O)cc(Oc2ccc(F)cc2F)c2cnc(NCC(C)(C)O)nc21`, the AC50 is reported as 79.3 µM (active).
With `CC(C)CCO` the outcome was “inactive”.
In the case of `Nc1ccc(Nc2ccccc2)cc1`, the outcome is reported as “inactive”.
In the case of `CCCC(=O)OCC`, the outcome is reported as “inactive”.
With `Cc1ccc(N)cc1O` the outcome was “inactive”.
With `COc1cccc(-c2ccc(/C=C\CN3CCCCCC3)cc2Cl)c1` the outcome was “inactive”.
For `CCCCCCCCO`, the outcome was “inactive”.
For `C=CC(=C)CCC=C(C)C`, the outcome was “inactive”.
In the case of `O=c1[nH]c2ccc(S(=O)CCN3CCC(Cc4ccc(F)cc4)CC3)cc2o1` (configuration not stated), the outcome is reported as “inactive”.
In the case of `COc1ccc2sc(C(=O)Nc3nnn[nH]3)c(OC(C)C)c2c1`, the outcome is reported as “inactive”.

System: not listed separately
Assay: CCTE_Shafer_MEA_dev_burst_rate: CCTE's Neural Network Formation Assay for Burst Rate, Shafer Lab (AID 2284042; active = hit-call score of the fitted dose curve at least 0.9, where 1 is the maximum; inactive = score below 0.9)
Outline: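 Cells plated, treated day 0; recorded DIV 5, 7, 9, 12; fed and re-treated DIV 5, 9. Endpoint: bursts per recording time, active-electrode well mean, trapezoidal AUC, fitted in decreasing direction against DMSO baseline.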
For `Nc1nc2ncc(CNc3ccc(C(=O)N[C@@H](CCC(=O)O)C(=O)O)cc3)nc2c(=O)[nH]1`, the outcome was “inactive”.
In the case of `O=P(OC(CCl)CCl)(OC(CCl)CCl)OC(CCl)CCl`, the outcome is reported as “inactive”.
In the case of `NC(=O)NO`, the outcome is reported as “inactive”.
In the case of `COc1ccc(-n2nc(C(F)F)cc2-c2ccc(S(C)=O)cc2)cc1` (configuration not stated), the outcome is reported as “inactive”.
In the case of `CCC(C)(C)C(=O)O[C@H]1C[C@@H](C)C=C2C=C[C@H](C)[C@H](CC[C@@H]3C[C@@H](O)CC(=O)O3)[C@H]21`, the outcome is reported as “inactive”.
For `Cn1c(=O)c2c(ncn2C)n(C)c1=O`, the outcome was “inactive”.
For `CNCc1ccc(NC(=O)c2c[nH]c3c2C(=O)CCC3)cc1`, the outcome was “inactive”.
With `O=C1CCC(N2C(=O)c3ccccc3C2=O)C(=O)N1` (configuration not stated) the outcome was “inactive”.
With `CC[C@H](C)C(=O)O[C@H]1C[C@@H](C)C=C2C=C[C@H](C)[C@H](CC[C@@H]3C[C@@H](O)CC(=O)O3)[C@H]21` the outcome was “inactive”.
For `CC[C@H]1OC(=O)[C@H](C)[C@@H](O[C@H]2C[C@@](C)(OC)[C@@H](O)[C@H](C)O2)[C@H](C)[C@@H](O[C@@H]2O[C@H](C)C[C@H](N(C)C)[C@H]2O)[C@](C)(O)C[C@@H](C)C(=O)[C@H](C)[C@@H](O)[C@]1(C)O`, the outcome was “inactive”.

System: not listed separately
Assay: CCTE_Shafer_MEA_dev_bursting_electrodes_number: CCTE's Neural Network Formation Assay for Number of Bursting Electrodes, Shafer Lab (AID 2284043);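 as to AC50: potency is for loss of bursting electrodes relative to DMSO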
Outline: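 Counted: electrodes with burst rate ≥1 per 2 min in each well. Cells: primary rat cortex, 1.5 x 10^5/well, on 16-electrode MEA wells. Exposure: DIV 0–12, compound renewed DIV 5 and 9. Recording days 5, 7, 9, 12; AUC vs DMSO baseline.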
With `Nc1nc2ncc(CNc3ccc(C(=O)N[C@@H](CCC(=O)O)C(=O)O)cc3)nc2c(=O)[nH]1` the outcome was “inactive”.
In the case of `O=P(OC(CCl)CCl)(OC(CCl)CCl)OC(CCl)CCl`, the outcome is reported as “inactive”.
With `NC(=O)NO` the outcome was “inactive”.
For `COc1ccc(-n2nc(C(F)F)cc2-c2ccc(S(C)=O)cc2)cc1` (configuration not stated), the AC50 was 10 µM (active).
In the case of `CCC(C)(C)C(=O)O[C@H]1C[C@@H](C)C=C2C=C[C@H](C)[C@H](CC[C@@H]3C[C@@H](O)CC(=O)O3)[C@H]21`, the AC50 is reported as 1.06 µM (active).
With `Cn1c(=O)c2c(ncn2C)n(C)c1=O` the outcome was “inactive”.
For `CNCc1ccc(NC(=O)c2c[nH]c3c2C(=O)CCC3)cc1`, the AC50 was 1.98 µM (active).
In the case of `O=C1CCC(N2C(=O)c3ccccc3C2=O)C(=O)N1` (configuration not stated), the outcome is reported as “inactive”.
With `CC[C@H](C)C(=O)O[C@H]1C[C@@H](C)C=C2C=C[C@H](C)[C@H](CC[C@@H]3C[C@@H](O)CC(=O)O3)[C@H]21` the AC50 was 1.91 µM (active).
For `CC[C@H]1OC(=O)[C@H](C)[C@@H](O[C@H]2C[C@@](C)(OC)[C@@H](O)[C@H](C)O2)[C@H](C)[C@@H](O[C@@H]2O[C@H](C)C[C@H](N(C)C)[C@H]2O)[C@](C)(O)C[C@@H](C)C(=O)[C@H](C)[C@@H](O)[C@]1(C)O`, the outcome was “inactive”.
